# Data from PubChem BioAssay AID2810 (NMMLSC, 2010).
# In all, about 1,200 compounds went through this assay and about 65 (5%) were called active.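 The calls were made as follows: active = at either tested dose, response and 90th-percentile vesicle-stain brightness of CD8 cells under set limits and under 9% cells vesicle-bound; inactive = the rest.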 What follows is part of a selection rich in actives, with near analogues and random picks from the rest.
# Assay: modulators of CD8 T cell-vesicle binding, confirmation, cherry-picked primary hits, two concentrations (AID 2810);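 also: lower values mean blocking of vesicle binding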;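 as to percent response (vesicle binding): ratio of mean FL2 vesicle stain of CD8+ cells to that row's control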
# Conditions: 2C CD8+ T cell-vesicle binding, flow cytometry; for double positive events: CD8+/vesicle+ events
# [1] = at 15.4 µM, stronger effect = lower value
Structure (SMILES),double positive events (at 7.7 µM) [%],double positive events [1] [%],percent response (vesicle binding) [1],"percent response (vesicle binding) (response, at 7.7 µM) [%]"
O=C(NCC1CCCCC1)c1ccc(Cl)c(S(=O)(=O)N2CCOCC2)c1,9.2,22.8,342% (inactive),135
C=CCNC(=O)c1c(Cl)nc(C)c([N+](=O)[O-])c1C,28.7,11.5,144% (inactive),122
O=C(c1ccc(Cl)cc1)N1CCC(C(=O)N2CCN(c3ncccn3)CC2)CC1,27.3,6.4,173% (inactive),114
Cc1cc(C)c(/C=N/NC(N)=O)c(C)c1/C=N/NC(N)=O,38.1,18.6,240% (inactive),428
Cc1cc(C)cc(NC(=O)CC23CC4CC(C2)CC(n2nnc(C)n2)(C4)C3)c1,6.1,35.3,236% (inactive),200
COCCNC(=O)c1c[nH]c2ccc(OC)cc2c1=O,18.7,13.1,154% (inactive),563
COc1ccc(C2=CC(=O)CC(c3ccc(OC)cc3)C2)cc1 (configuration not stated),14.8,3.2,110% (inactive),120
Cc1ccc(S(=O)(=O)N2CCC(NC(=O)c3ccccc3)CC2)cc1,28.6,28.6,425% (inactive),558
O=C(NCCC1=CCCCC1)C(=O)NCC(c1ccco1)N1CCN(c2ccccc2F)CC1 (configuration not stated),36.4,10.7,201% (inactive),264
O=C(COC(=O)C1(c2cccc(F)c2)CCCC1)NCc1ccc2c(c1)OCO2,15.2,3.1,106% (inactive),82.7
COCCN1C(=O)C(=O)/C(=C(/O)c2cccc(OC)c2)C1c1ccc(C)o1 (configuration not stated),12.5,16.5,205% (inactive),173
CCOCC(=O)Nc1ccc(S(=O)(=O)N2CCC(c3nc4ccccc4[nH]3)CC2)cc1,7.3,21.4,156% (inactive),124
CCc1noc(C)c1C(=O)OC(C)C(=O)Nc1ccc2c(c1)OCO2 (configuration not stated),32.8,2.5,22% (active),329
O=C(c1c[nH]c2ccccc12)N1CCN(Cc2ccccc2)CC1,13.7,10.6,47.9% (inactive),181
COc1cc(CC(=O)OCC(=O)NCc2ccc(C)cc2)cc(OC)c1OC,12.7,21.2,138% (inactive),165
Cc1c(C(=O)NCCSCc2c(F)cccc2Cl)cnn1-c1ccc(Cl)cc1,19.9,1.6,26.4% (active),229
O=C(NCC1CCCO1)C(=O)NCC(c1ccco1)N1CCN(c2ccc(F)cc2)CC1 (configuration not stated),35.6,10.4,199% (inactive),266
Cc1cc2ncn(C(=O)N3CCCCCC3)c2cc1C,6.8,21.3,112% (inactive),241
COc1ccccc1CNC(=O)COc1ccc(C)cc1,13.1,5.2,56.4% (active),222
COc1ccc(C(=O)O)cc1S(=O)(=O)Nc1cccc(C)c1,14.1,17.7,296% (inactive),181
CCSc1ncnc2sc(C)c(C)c12,7.6,17.4,318% (inactive),354
CCOC(=O)C1(CC2CCCCO2)CCN(S(=O)(=O)c2ccc(C)s2)CC1 (configuration not stated),17.8,18.7,122% (inactive),196
O=C(Cc1cccc(NC(=O)C2CCCN(C(=O)C3CC3)C2)c1)Nc1cccc(C(=O)N2CCCC2)c1 (configuration not stated),25,13.2,338% (inactive),438

Structure (SMILES),double positive events (at 7.7 µM) [%],double positive events [1] [%],percent response (vesicle binding) [1],"percent response (vesicle binding) (response, at 7.7 µM) [%]"
COc1ccc([N+](=O)[O-])cc1NC(=O)c1ccc(N(Cc2ccccc2C)S(C)(=O)=O)cc1,8.4,2.9,47.7% (active),131
Cc1cc(C)nc(SCCn2c(N3CC(C)OC(C)C3)nc3c2c(=O)n(C)c(=O)n3C)n1 (configuration not stated),12.7,28.3,226% (inactive),172
CC(Sc1nc2ccccc2s1)C(=O)Nc1ccc2c(c1)OCO2 (configuration not stated),9,28,533% (inactive),344
CCCCn1c(-c2ccccc2)nnc1-c1ccccc1,37.8,9.3,150% (inactive),219
C=CCN1C(=O)c2ccc(C(=O)N3CCN(S(=O)(=O)c4cccc(Cl)c4)CC3)cc2C1=O,12.4,26.8,118% (inactive),125
CCOc1ccc(CCNC(=O)CCS(=O)(=O)c2ccc(C)cc2)cc1OCC,12.8,11.7,215% (inactive),177
Cc1cccc(OCC(=O)NC(Cc2ccccc2)C(=O)O)c1 (configuration not stated),7.7,11.5,295% (inactive),136
COc1ccc(Br)cc1CN(C)C(=O)c1ccc2c(c1)NC(=O)C(C)S2 (configuration not stated),38.9,17.5,221% (inactive),368
CCOC(=O)c1sc(NC(=O)CSc2ncn[nH]2)c(C#N)c1C,36.7,26.4,617% (inactive),394
CSc1ccccc1NC(=O)CN(C)C(=O)c1ccc2c(c1)OCCO2,45.7,7.6,133% (inactive),295
CCc1ccccc1NC(=O)NCc1ccc2c(c1)OCO2,17.2,20,361% (inactive),479
O=C1N=C(N2CCOCC2)S/C1=C\c1cccs1,8.6,6.3,248% (inactive),332
CCOC(=O)CSc1nnnn1-c1cc(OC)c(Cl)cc1OC,20.1,5.9,53.3% (active),312
Cc1ccc2oc(=O)c(/C=C(\O)c3sc(C)nc3C)nc2c1,17.5,0.7,16.1% (active),163
CCOC(=O)CSc1nc(C)nc2c1sc1nc(C)c(C(C)=O)c(-c3ccc(OC)cc3)c12,22.7,7.5,128% (inactive),327
CCOC(=O)c1cnc2nc(C)nn2c1N,10.5,10.6,70.8% (inactive),113
O=C(CN1C(=O)COc2ccc(S(=O)(=O)N3CCCC3)cc21)NC1CC1,21.1,16.7,459% (inactive),268
CCCCCC(=O)N[C@@H](c1ccccc1)[C@@H](O)C(=O)O[C@H]1C[C@@]2(O)[C@@H](OC(=O)c3ccccc3)C3[C@](C)(C(=O)[C@H](OC(C)=O)C(=C1C)C2(C)C)[C@@H](O)C[C@H]1OC[C@@]31OC(C)=O (some centres not stated),16.4,12,252% (inactive),302
CC(C)[C@H]1C(=O)Nc2ccccc2N1C(=O)N[C@@H](Cc1ccccc1)C(=O)N[C@@H](Cc1ccccc1)C(=O)O,36.3,8.9,55.5% (active),394
O=C(Nc1ccccc1C(=O)NCc1cccnc1)c1ccccc1Cl,25.8,14.2,202% (inactive),364
O=C(NCCO)/C(=C\c1ccc(Br)cc1)NC(=O)c1cccs1,6.9,24.7,683% (inactive),70.4
Cc1cccc(C)c1OCc1nnc(NC(=O)CSc2ccc(Cl)cc2)s1,31.8,24.4,211% (inactive),221
COc1ccc(Cc2nc(-c3ccccn3)no2)cc1,34.9,19.8,702% (inactive),360

Structure (SMILES),double positive events (at 7.7 µM) [%],double positive events [1] [%],percent response (vesicle binding) [1],"percent response (vesicle binding) (response, at 7.7 µM) [%]"
COc1ccc(-c2cc(CNS(=O)(=O)c3ccc(NC(C)=O)cc3)on2)cc1,23.7,2.2,18.8% (active),277
COc1ccc(NCC(O)Cn2c(C)c(C)c3ccccc32)cc1 (configuration not stated),11.5,16.3,63.6% (inactive),101
Cc1noc(C)c1C(=O)OC(C)C(=O)N1CCc2ccccc21 (configuration not stated),28.5,4.4,134% (inactive),293
COc1cc(CNCCc2ccc(S(N)(=O)=O)cc2)ccc1OCC(=O)N1CCCCC1,11.5,19.2,229% (inactive),370
Cc1ccccc1CS(=O)(=O)CCC(=O)N1CCN(c2ccc(N3CCOCC3)nn2)CC1,9,3.1,18.4% (active),160
CCCN(Cc1ccc(N(C)C)cc1)CC1CC1,16.6,22.1,413% (inactive),436
CCOc1ccc(CCNC(=O)CCc2nnc3ccc(N4CCCC4)nn23)cc1OCC,6.3,20,239% (inactive),150
CCc1ccc(NC(=S)N(CCCN2CCOCC2)Cc2ccccn2)cc1,22.2,40,339% (inactive),168
Cc1ccc(S(=O)(=O)N2CCN(c3ncnc4ccccc34)CC2)cc1,6.7,15.5,103% (inactive),116
COc1cc(C(C)=O)ccc1O,24,6.3,114% (inactive),362
O=C(c1ccco1)N1CCN(c2ncccn2)CC1,27.2,11.7,199% (inactive),331
COc1ccc(NC(=O)COC(=O)c2cc(Cl)ccc2O)cc1S(=O)(=O)N1CCCCC1,27,23.1,366% (inactive),227
CCN1CCN(c2ccc(NC(=O)c3cc4ccccc4cc3OC)cc2C)CC1,21.2,1.8,55.9% (active),373
Nc1nnc(SCCOc2ccc(Br)cc2)s1,34.9,15.9,217% (inactive),294
O=C(NC(=S)NCc1ccco1)c1ccc(Br)cc1,18.8,5.9,52.9% (active),186
Cc1ccccc1/C(N)=N/OC(=O)c1cccs1,12.4,17.9,190% (inactive),217
Cc1ccc(C(=O)NC(C)CCc2ccccc2)cc1[N+](=O)[O-] (configuration not stated),27,32.4,199% (inactive),481
COc1ccc(CNC(=O)c2cccnc2SC)cc1OC,9.3,2,29.8% (active),180
CC(C)(C)NC(=O)COc1ccc(CNCc2ccccn2)cc1,21.6,5.1,32.8% (active),227
O=C1CCCc2sccc2N1,17.6,1.1,33.4% (active),308
O=C(NN1C(=O)C2C3C=CC([C@H]4CC34)[C@@H]2C1=O)c1ccc(Br)cc1 (some centres not stated),33.5,31.2,590% (inactive),1000
CCOc1ccc(CCNC(=O)c2cccc(-n3cnnn3)c2)cc1OCC,7.9,4.2,39.3% (active),237
